Test results reported in PubChem BioAssay (Tox21).
Inconclusive results are not listed. Active and inactive are the calls of the source. The call rests on the fitted dose curve; in most records, active means well fitted cell-killing curve with a large enough effect in the repeat runs (not every such curve was filed as active); inconclusive means weak or mixed curves, or effect the other way; inactive means no such curve, though single readings can be large or run the other way.

assay: qHTS assay to identify small molecule antagonists of the farnesoid-X-receptor (FXR) signaling pathway - cell viability counter screen (AID 743221); settings: FXR-bla HEK293T viability, CellTiter-Glo luminescence, 16 h; series mostly up to 62.6 µM; activity change, negative = cytotoxicity: at the top concentration; further: nearly all actives have a fitted effect of over 50% in size
From the text: National Center for Advancing Translational Sciences [NCATS]
NIH Chemical Genomics Center [NCGC]
U.S. Environmental Protection Agency [EPA]
National Institutes of Environmental Health Sciences [NIEHS]
National Toxicology Program [NTP]
U.S. Food and Drug Administration [FDA]
The farnesoid-X-receptor (FXR), a nuclear hormone receptor, is highly expressed in liver, intestine, kidney and adrenal cortex. Natural ligands of FXR are the bile acids (Cholic acid, Chenodeoxy cholic acid etc). FXR is an important regulator of diverse metabolic pathways, including the bile acid homeostasis, lipid and glucose metabolisms. FXR regulates the expression of target genes by binding either as a monomer or as a heterodimer with the retinoid X receptor (RXR). Numerous studies have reported that FXR exerts protective function during cholestasis, diabetes, liver regeneration, and cancer. To identify compounds that inhibit FXR signaling, GeneBLAzer FXR-UAS-bla HEK 293T cell line (Invitrogen, Carlsbad, CA) containing a beta-lactamase reporter gene under the control of a UAS response element was used to screen the Tox21 10K compound library. The cytotoxicity of the Tox21 compound library against the FXR-bla cell line was tested in parallel by measuring the cell viability using CellTiter-Glo assay in the same wells.
Tox21 Assay Protocol Summary:
FXR-bla cells were dispensed at 5000 cells/5uL/well in 1536-well black wall/clear bottom plates using a Multidrop Combi (Thermo Fisher Scientific, Waltham, MA) dispenser. After the assay plates were incubated at 37 C and 5% CO2 for 5 h, 23 nL of compounds dissolved in DMSO, positive controls or DMSO only was transferred to the assay plate by a Pintool station (Kalypsys, San Diego, CA), followed by addition of 1 uL Chenodeoxycholic acid (50 uM, final concentration in the wells). The assay plates were incubated at 37C for 16 h. After 1 uL of LiveBLAzerTM B/G FRET substrate was added using a Bioraptr Flying Reagent Dispenser (FRD) workstation (Beckman Coulter, Indianapolis, IN), the plates were incubated at room temperature for 2 h, and fluorescence intensity was measured by an Envision plate reader (PerkinElmer, Shelton, CT). For cell viability readout that measures cytotoxicity, 4uL/well of CellTiter-Glo reagent was added into the assay plates using a Bioraptr FRD. After 30 min incubation at room temperature, the luminescence intensity in the plates was measured using a ViewLux plate reader (PerkinElmer).
On the % scale 0 is the no-effect control and ±100 the full control effect.

| SMILES | activity change, negative = cytotoxicity |
| --- | --- |
| CC(=O)Nc1ncc([N+](=O)[O-])s1 | 9.73% (inactive) |
| Cc1nc2ccccc2c(=O)o1 | -1.16% [at 81.1 µM] (inactive) |
| NS(=O)(=O)c1cc2c(cc1Cl)NC(C(Cl)Cl)NS2(=O)=O (stereo not given) | 0.517% (inactive) |
| COc1cc2c3cc1Oc1cc(ccc1O)C[C@@H]1c4c(cc(OC)c(O)c4Oc4ccc(cc4)C[C@@H]3N(C)CC2)CC[N+]1(C)C | -2.33% (inactive) |
| OCCCCCCCl | 14.2% [at 81.1 µM] (inactive) |
| FC(F)(F)c1ccc(Cl)cc1Cl | -1.37% (inactive) |
| CC(=O)c1ccc2c(c1)CCCC2 | -6.94% (inactive) |
| O=P(O)(O)OCC(O)CO (stereo not given) | -0.588% (inactive) |
| CC(C)COC(=O)CC(C(=O)OCC(C)C)S(=O)(=O)O (stereo not given) | 8.86% (inactive) |
| O=C1NC2NC(=O)NC2N1 (stereo not given) | 0.538% (inactive) |
| CC(=O)N1CCN(c2ccc(O)cc2)CC1 | 2.52% (inactive) |
| CCCO | 0.395% (inactive) |
| CCN1CN(CC)CN(CC)C1 | -0.37% (inactive) |
| O=C(Nc1cccc(C2=NCCN2)c1)Nc1cccc(C2=NCCN2)c1 | 0.222% [at 29.1 µM] (inactive) |
| CCC(=O)c1ccc(O)cc1 | 5.85% (inactive) |
| O=S(=O)(O)CCO | -1.05% [at 81.1 µM] (inactive) |
| O=C(c1ccc2c(c1)C(=O)OC2=O)c1ccc2c(c1)C(=O)OC2=O | 2.43% (inactive) |
| CCOC(=O)CCCCCCCCC(=O)OCC | 5.35% (inactive) |
| CCN(CCO)c1cccc(C)c1 | -0.364% (inactive) |
| CCNC(=O)NCCCOc1cccc(CN2CCCCC2)c1 | 0.0702% (inactive) |

| SMILES | activity change, negative = cytotoxicity |
| --- | --- |
| C=CCOCC(CO)(COCC=C)COCC=C | 2.85% (inactive) |
| CCCCC/C=C/CC(=O)OC | -4.53% (inactive) |
| O=C1OC(=O)c2ccccc21 | 6.52% (inactive) |
| COc1cc(C=O)ccc1OC(=O)C(C)C | -0.925% (inactive) |
| C1CCN2C[C@@H]3C[C@@H](CN4CCCC[C@@H]34)[C@H]2C1 | 3.45% (inactive) |
| Cn1c(=O)c2c(ncn2CC2OCCO2)n(C)c1=O | 10.3% (inactive) |
| COc1cccc2sc(N)nc12 | -14.5% [at 81.1 µM] (inactive) |
| C[C@H]1O[C@H](O[C@H]2[C@H](O)[C@@H](O)[C@@H](O[C@H]3[C@H](O)[C@@H](O)[C@H](O)O[C@@H]3CO)O[C@@H]2CO)[C@H](O)[C@@H](O)[C@@H]1N[C@H]1C=C(CO)[C@@H](O)[C@H](O)[C@H]1O | 3.81% (inactive) |
| CCOc1ccc(NC(=O)OC(C)C)cc1OCC | -3.94% (inactive) |
| CC(CC(=O)O)CC(C)(C)C (stereo not given) | -0.0084% (inactive) |
| CC(C)(c1ccc(Oc2ccc3c(c2)C(=O)OC3=O)cc1)c1ccc(Oc2ccc3c(c2)C(=O)OC3=O)cc1 | -1.18% (inactive) |
| CCCCCN(CCCOC)C(=O)C(CCC(=O)O)NC(=O)c1ccc(Cl)c(Cl)c1 (stereo not given) | -1.67% (inactive) |
| Nc1ccc(S(=O)(=O)NC(=O)c2ccccc2)cc1 | -2.19% (inactive) |
| C=C(C)[C@@H]1CC[C@@H](C)C[C@@H]1O | -9.97% (inactive) |
| O=S(=O)(O)c1cc(O)ccc1O | 22.8% (inactive) |
| CCC(C)(CCC(C)C)C(=O)[O-].CCC(C)(CCC(C)C)C(=O)[O-].[Zn+2] (stereo not given) | 3.28% (inactive) |
| Cc1ccccc1OCC1CO1 (stereo not given) | -0.643% [at 81.1 µM] (inactive) |
| O=c1cc(O)c(Cl)c[nH]1 | 10.9% (inactive) |
| Cc1ncc([N+](=O)[O-])n1CC(O)CCl (stereo not given) | 5.2% (inactive) |
| C[CH2][Ge]([Cl])([CH2]C)[CH2]C | -8.33% [at 81.1 µM] (inactive) |
